Drawing on PubChem BioAssay AID647 (Vanderbilt High Throughput Screening Facility, 2007), this text covers luminescence for 66 molecules.

SMILES strings stand for the structures. Among all 2,200 compounds or so, about 1,400 (64%) were called active.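 The calls were made as follows: active = luminescence in either replicate above plate mean of wells with a partly effective reference agonist dose plus 3 SD; inactive = the rest.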 The set was probably picked from earlier hits. These entries were drawn from the full list.

This experiment in a line: isoproterenol-driven CRE-luciferase response modulation in HEK293 cells, confirmation, counter-screen for D1 allosteric modulator project, cell-based, secondary assay 2, luminescence (AID 647).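 Also: isoproterenol raises cAMP through native beta-adrenoceptor Gs so signal bypasses D1; raw luminescence counts from the Envision reader with one value per duplicate well.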 To be noted: isoproterenol EC30 counter-screen, at 10 µM, hits give high values.
For `CCCSc1nc2c(c(=O)[nH]c(=O)n2C)n1CCc1ccccc1`, the luminescence was 6090 (active).

For the molecule `CCCc1nc(N)nc2c1C(=O)CC(C)(C)C2`, the luminescence was 4320 (active).

In the case of `c1ccc2c(NCC3CCCO3)nc(-c3ccncc3)nc2c1` (stereo unspecified), the luminescence was 3220 (active).

For `CCCCc1c(O)nc2n(c1=O)CCS2`, the luminescence is 2460 (inactive).

`Cc1cc(C(F)(F)F)nn1-c1nc(-c2ccco2)cc(C(F)(F)F)n1`: the luminescence was 3340 (active).

Take `CCOC(=O)c1cc2n(c1C)-c1ccccc1C2=O`: the luminescence is 3830 (active).

`C=CCn1cnc2scc(-c3ccccc3)c2c1=O`: the luminescence is 3500 (active).

For `COc1ccc(-c2nnco2)cc1OC`, the luminescence was 3030 (active).

With `COc1ccc(-c2nn3c(-c4ccccc4)nnc3s2)cc1OC`, the luminescence is 8440 (active).

With `N#Cc1nc(N)nc(N(c2ccccc2)c2ccccc2)n1`, the luminescence was 2880 (inactive).

As for `CCn1c(=N)c(S(=O)(=O)c2ccc(F)cc2)cc2c(=O)n3ccccc3nc21`, the luminescence was 5680 (active).

Consider `CCC(=O)NC(=Nc1nc2ccccc2s1)NC(=O)CC`, for which the luminescence was 3180 (inactive).

Consider `COc1ccc(-c2n[nH]c(C)c2-c2ccc(OC)c(OC)c2)c(O)c1`, for which the luminescence was 3290 (active).

For `CCn1ncc(C2=NOC(C(=O)Nc3ccccc3C(=O)OC)C2)c1C` (stereo unspecified), the luminescence is 5220 (active).

For `CCOC(=O)c1c(NC(=O)CSc2nnc(CN3CCOCC3)n2C)sc2c1CCCC2`, the luminescence is 2880 (inactive).

In the case of `Cc1ccc(S(=O)(=O)c2c(N)n(C)c3nc4ccccc4nc23)cc1`, the luminescence is 3490 (active).

With `CCSc1nc(C)nc2c1oc1ccccc12`, the luminescence was 3530 (active).

For `CC(C)c1cc(C(=O)O)on1`, the luminescence was 2070 (inactive).

As for `COC(=O)[C@H](C(C)C)n1c(C)c(C(C)=O)c(C(C)=O)c1C`, the luminescence is 2600 (inactive).

Consider `COc1ccc(-c2cc(C(F)(F)F)nc(S(C)(=O)=O)n2)cc1OC`, for which the luminescence is 4780 (active).

On to `COc1cc(NC(=O)N2CCOCC2)cc(OC)c1`, for which the luminescence was 2540 (inactive).

Turning to `c1coc(-c2nc3nc4ccccc4n3nc2-c2ccco2)c1`, the luminescence was 4380 (active).

On to `O/N=C(\c1ccc2c(c1)OCCO2)C1CCCCC1`, for which the luminescence is 2880 (active).

For the molecule `C=CCSc1nc2c(c(=O)[nH]1)C(C(C)C)C(C#N)=C(N)O2` (stereo unspecified), the luminescence was 5180 (active).

Consider `Cc1cc(C)c2c(n1)nn1c(-n3ccnc3)cc(C)nc21`, for which the luminescence is 3020 (active).

Take `CCOc1cc(-c2noc(CCC(=O)N3CCOCC3)n2)ccc1OC`: the luminescence was 2630 (inactive).

Regarding `N#Cc1c(N)sc2c1CCN(C(=O)OCc1ccccc1)C2`, the luminescence is 5320 (active).

Consider `CCOc1ccc(Nc2oc(Cc3ccccc3)nc2C#N)cc1`, for which the luminescence was 5850 (active).

Consider `CC(=O)c1ccc(Oc2cc(C)nc(-n3nc(C)cc3C)n2)cc1`, for which the luminescence is 6880 (active).

On to `COC(=O)c1ccccc1NC(=O)C1CCN(S(=O)(=O)c2cc(OC)ccc2OC)CC1`, for which the luminescence is 3570 (active).

Turning to `COc1ccc(S(=O)(=O)Nc2ccc(S(=O)(=O)N3CCCCC3)cc2)cc1OC`, the luminescence was 3220 (active).

In the case of `CN1CCN(CC(O)COCc2ccc3c(c2)OCO3)CC1` (stereo unspecified), the luminescence was 5380 (inactive).

As to `O=S(=O)(c1cccs1)N1CCc2ccccc2C1`, the luminescence was 3530 (active).

Take `CCCn1c(=NC(C)=O)c(C(=O)OCC)cc2c(=O)n3ccccc3nc21`: the luminescence is 2650 (inactive).

With `CCCCSc1nc2c(c(=O)n1CC)SC(C)C2` (stereo unspecified), the luminescence was 2820 (inactive).

`CCOc1cccc(-n2nnnc2-c2ccc(OC)cc2)c1`: the luminescence was 4040 (active).

Regarding `COc1nc(NCc2ccc(Cl)cc2)nc(OC)n1`, the luminescence is 2930 (inactive).

Take `COc1ccc(Nc2cc(C)nc(-n3nc(C)cc3C)n2)cc1`: the luminescence is 3540 (active).

With `CCOC(=O)c1c(NC(=O)CSc2nnc(Cc3csc(N)n3)n2C)sc(C)c1C`, the luminescence was 2440 (inactive).

With `CCCN1Cc2cccc(C(=O)NCc3ccccc3)c2C1=O`, the luminescence is 3680 (active).

Take `CCn1nc(C(=O)OCC(=O)N2c3ccccc3CC2C)c2ccccc2c1=O` (stereo unspecified): the luminescence was 2840 (inactive).

In the case of `CN(C)c1nc(N)nc(CSc2nnnn2-c2cccc3ccccc23)n1`, the luminescence was 3420 (active).

As for `O=C(C1CCC1)N1CCc2cc(S(=O)(=O)NCc3cccnc3)ccc21`, the luminescence was 3060 (inactive).

For the molecule `CC1CCN(c2oc(-c3ccccc3F)nc2C#N)CC1`, the luminescence was 3380 (active).

On to `COc1ccc(CCNC(=O)c2cc3sccc3n2C)cc1OC`, for which the luminescence was 3110 (inactive).

For the molecule `N#CCCN1CCN(S(=O)(=O)c2ccc(S(=O)(=O)NC3CCCCC3)cc2)CC1`, the luminescence is 2440 (inactive).

Regarding `CCc1cc(=O)oc2cc(OCC(=O)N3CCCc4ccccc43)ccc12`, the luminescence is 4550 (active).

As to `Cn1c(=O)c2[nH]c(NCC3CCCO3)nc2n(-c2ccccc2)c1=O` (stereo unspecified), the luminescence is 2780 (inactive).

With `CC1CCN(c2nc3c(c(=O)[nH]c(=O)n3C)n2CCCc2ccccc2)CC1`, the luminescence was 5160 (active).

Regarding `COc1ccc(NC(=O)C2CCCN(S(=O)(=O)c3cccc4cccnc34)C2)cc1OC` (stereo unspecified), the luminescence was 3940 (active).

With `CCc1ccc2oc(=O)cc(CN3CCCCC3C)c2c1` (stereo unspecified), the luminescence is 3040 (active).

`CCSc1ncnc2c(C#N)c3n(c12)CCCCC3`: the luminescence is 6230 (active).

`CCCS(=O)(=O)N1CCC(C(=O)NCCc2ccc(OC)c(OC)c2)CC1`: the luminescence is 2720 (inactive).

For `CCOc1ccc(-c2nnn(CC(=O)N3CCN(c4ccc(OC)cc4)CC3)n2)cc1OCC`, the luminescence was 3110 (active).

For the molecule `CC(C)C1C2=C(CC(C)(C)CC2=O)ON1c1ccccc1` (stereo unspecified), the luminescence is 3320 (inactive).

For the molecule `O=c1cc(-c2ccccc2)nc(N2CCCCC2)[nH]1`, the luminescence was 3010 (inactive).

For the molecule `COc1cc(-c2nn3c(-c4cccc(C)c4)nnc3s2)cc(OC)c1OC`, the luminescence was 4430 (active).

As for `COc1ncnc2c1N=C1CC(C)(C)CC(N)=C1S2`, the luminescence is 2960 (inactive).

Regarding `CC1Oc2ccccc2N(Cc2cccnc2)C1=O` (stereo unspecified), the luminescence is 2840 (active).

Regarding `FC(F)(F)c1cc(-c2ccco2)nc(N2CCOCC2)n1`, the luminescence is 4220 (active).

As to `C/C(=C\C(=O)c1ccccc1)Nc1cccc(O)c1`, the luminescence was 2540 (inactive).

`Cn1c(/C(C#N)=C2/CCCCCN2)nc2ccccc21`: the luminescence is 3990 (active).

As to `CCCn1c(=O)c2[nH]c(C3CCCC3)nc2n(CCC)c1=O`, the luminescence was 3630 (active).

For `CCOC(=O)c1cc(C)sc1NC(=O)C1CCC1`, the luminescence is 4600 (active).

For the molecule `N#CCSc1nc2ccccc2c(=O)n1-c1ccccc1`, the luminescence was 4560 (active).

Regarding `CC(C)n1c(C(O)c2ccccc2)nc2ccccc21` (stereo unspecified), the luminescence is 2350 (inactive).
